Values without a mark were called inactive. How the calls were made is not given here.

By inhibition is commonly meant the share of the control response that was lost under treatment.

Chain of Pantothenate synthetase (Mycobacterium tuberculosis (strain ATCC 25618 / H37Rv)) (P9WIL5 whole entry, looked up): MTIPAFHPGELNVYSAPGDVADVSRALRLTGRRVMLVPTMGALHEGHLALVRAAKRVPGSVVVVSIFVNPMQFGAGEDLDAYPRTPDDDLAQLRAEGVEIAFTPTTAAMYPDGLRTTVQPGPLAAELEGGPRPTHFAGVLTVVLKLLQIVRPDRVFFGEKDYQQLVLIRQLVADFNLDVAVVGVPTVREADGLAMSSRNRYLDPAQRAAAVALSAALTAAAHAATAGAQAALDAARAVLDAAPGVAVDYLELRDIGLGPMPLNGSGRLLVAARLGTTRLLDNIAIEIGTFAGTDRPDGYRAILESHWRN

The experiment concerns the target Pantothenate synthetase (Mycobacterium tuberculosis (strain ATCC 25618 / H37Rv)) (UniProt P9WIL5). Kind of experiment: Recombinant Mtb pantothenate synthetase (PanC) inhibitors, coupled enzyme, confirmatory (AID 375).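 Further: 0% = full reaction with vehicle and 100% = no enzyme background.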 The settings on record: coupled enzyme assay; at 10 µM, hits give high values.
As to `COc1cccc(CNC(=O)CCn2c(=O)oc3ccccc32)c1`, the inhibition is 0%.

For the compound `O=C(Nc1nccs1)NC(C(F)(F)F)C(F)(F)F`, the inhibition was 7%.

Regarding `C=CCNc1oc(-c2cccc3ccccc23)nc1C#N`, the inhibition was 0%.

For `Cc1ccc(-c2cc(C(=O)Nc3cc(C)ccc3C)[nH]n2)c(O)c1`, the inhibition was 0%.

Take `CCOC(=O)c1c(C)oc2ccc(NS(=O)(=O)c3ccc4c5c(cccc35)C(=O)N4)cc12`: the inhibition is 3%.

For the compound `CCn1nnc(NC(=O)c2cc3ccccc3o2)n1`, the inhibition is 0%.

Take `COc1ccc(CN2C(=O)CN=C2Nc2ccc(C)cc2C)cc1`: the inhibition is 6%.

For `CC(=O)Nc1ccc(-c2cc3ccccc3o2)cc1`, the inhibition was 8%.

With `Cc1cccc(C(OC(=O)c2ccco2)C(=O)NCc2ccccc2)n1` (configuration not stated), the inhibition was 4%.

In the case of `COc1ccccc1OCCOCCn1cnc2ccccc2c1=O`, the inhibition was 0%.

For the compound `CCOC(=O)CSc1nc2ccccc2c(=O)n1NC(=O)c1ccccc1`, the inhibition is 1%.

As to `CCOC(=O)CSc1nc(N)c2c3c(sc2n1)CCCC3`, the inhibition is 0%.

In the case of `CCOc1cc(S(=O)(=O)NCc2ccccn2)c(C)cc1C`, the inhibition is 0%.

Turning to `O=C(NCc1nc2ccccc2[nH]1)c1ccco1`, the inhibition is 0%.

Consider `Cc1cc(S(=O)(=O)n2cnc3ccccc32)c(C)cc1Cl`, for which the inhibition was 0%.

With `O=C(Cn1ncc2c1-c1ccccc1OC2)N1CCN(c2ccccn2)CC1`, the inhibition was 0%.

Regarding `CCC(C)NC(=O)CS(=O)(=O)Cc1nc(-c2cccc(OC)c2)oc1C` (configuration not stated), the inhibition is 0%.

Regarding `CC(C)Cn1c(=O)c(C(=O)NCc2ccccn2)c(O)c2ccccc21`, the inhibition is 0%.

Take `Clc1ccc(-c2nnc3sc(-c4ccc(Br)o4)nn23)cc1`: the inhibition is 0%.

For `COc1ccc(CCn2c(N)c(C#N)c3nc4ccccc4nc32)cc1OC`, the inhibition was 0%.

Regarding `CCOC(=O)c1c(N)nn(C(=O)C(C)C)c1-c1ccccc1`, the inhibition was 0%.

Regarding `CN(C)/C=C1\N=C(c2ccc3c(c2)OCO3)OC1=O`, the inhibition was 0%.

These data come from PubChem BioAssay.
